Assay [1] is described as follows: qHTS RealTime-Glo MT Cell Viability Assay in HEK293 cells - 8 hour (AID 1224887). Also: nearly all actives have a fitted effect of over 50% in size. Also: potency is read from the fitted curve at half-maximal effect. The essentials: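 600 HEK293 cells per well, dispensed already mixed with RealTime-Glo MT reagents. Compound dosing came 5 h later. The same wells were read for luminescence at 0, 8, 16, 24, 32 and 40 h of exposure at 37 C.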
A general note: Quantitative high-throughput screening tests each substance at several concentrations.

The nature of assay [2]: A CellTox Green Cytotoxicity Assay to monitor cytotoxicity in HEK293 cells - 16 hour (AID 1224888). Also: nearly all actives have a fitted effect of over 35% in size. The essentials:
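Dead-cell fluorescence measured kinetically: asymmetric cyanine dye, HEK293, 600 cells/well, 5 h settle, 23 nL cpd/DMSO, 37 C, reads 0–40 h every 8 h.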

Assay [3] can be described thus: A CellTox Green Cytotoxicity Assay to monitor cytotoxicity in HepG2 cells - 8 hour (AID 1224890). Also: nearly all actives have a fitted effect of over 45% in size. In short, it runs like this: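 First, HepG2 cells (600/well) mixed with reagent were plated; second, after 5 h at 37 C they received compounds via pintool; third, fluorescence was measured at 0 h through 40 h at 8 h intervals.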
Assay [4] is described as follows: qHTS assay to identify small molecule antagonists of the estrogen receptor alpha (ER-alpha) signaling pathway using the BG1 cell line in the presence of 0.1 nM 17-beta-estradiol - cell viability counter screen (AID 1259241). Also: nearly all actives have a fitted effect of over 40% in size. Also: potency is read from the fitted curve at half-maximal effect. The essentials:
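In this screen, hormone-deprived VM7Luc4E2 cells were seeded at 4,000 per well, dosed with compound and 0.1 nM estradiol final, and incubated 22 hr at 37C and 5% CO2; fluorogenic live-cell protease signal reported viability.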

Assay [5] is described as follows: qHTS assay to identify small molecule antagonists of the androgen receptor (AR) signaling pathway using the MDA cell line in the presence of 0.5 nM R1881 - cell viability counter screen (AID 1259242). Also: nearly all actives have a fitted effect of over 45% in size. Also: potency is read from the fitted curve at half-maximal effect. In short, it runs like this:
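qHTS format. MDA-kb2 (MMTV-luc, AR/GR responsive) + cpd + 0.5 nM R1881 final, 16 hr 37C/0% CO2 → CellTiter-Fluor 30 min → fluorescence intensity.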

For assay [6], the target named is Androgen receptor (Homo sapiens) (UniProt P10275). The assay is described as follows: qHTS assay to identify small molecule antagonists of the androgen receptor (AR) signaling pathway using the MDA cell line in the presence of 0.5 nM R1881 (AID 1259243). Also: nearly all actives have a fitted effect of over 50% in size. The essentials:
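Antagonist mode quantitative HTS in MDA-kb2 MMTV-luciferase cells, agonist R1881 at 0.5 nM final, 16 hr exposure at 37C and 0% CO2, luminescent detection.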

The target in assay [7] is Estrogen receptor (Homo sapiens) (UniProt P03372). In words: qHTS assay to identify small molecule antagonists of the estrogen receptor alpha (ER-alpha) signaling pathway using the BG1 cell line in the presence of 0.1 nM 17-beta-estradiol (AID 1259244). Also: nearly all actives have a fitted effect of over 50% in size. In short, it runs like this:
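Reporter is a stably transfected luciferase under four estrogen responsive elements in VM7Luc4E2 cells expressing native full-length ER-alpha; inhibition of 0.1 nM (final) 17beta-estradiol-driven signal over 22 h is read by luminescence.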

A short description of assay [8]: qHTS assay to identify small molecule HDAC inhibitors (AID 1259364).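 Also: wild-type HCT-116 cells with endogenous class I/II HDAC activity; top concentration of the series differs between compounds; nearly all actives have a fitted effect of over 45% in size.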 In short, it runs like this:
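Quantitative high-throughput format: overnight-seeded HCT-116 cells got compounds for 2 hr at 37C; HDAC-Glo I/II reagent added, 30 min RT, luminescence measured.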

Assay [9] is described as follows: qHTS assay to identify small molecule HDAC inhibitors - cell viability counter screen (AID 1259365). Also: series mostly up to about 92 µM; nearly all actives have a fitted effect of over 50% in size. The essentials:
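Measured quantity is CellTiter-Glo luminescence from wild-type HCT-116 cells after compound incubation of 2hr at 37C, 5% CO2; reagent developed 30min at room temperature.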

The nature of assay [10]: qHTS assay to identify small molecule agonists of the sonic hedgehog signaling (Shh) pathway - cell viability counter screen (AID 1259366). Also: nearly all actives have a fitted effect of over 50% in size. Also: potency is read from the fitted curve at half-maximal effect. The essentials:
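In quantitative high-throughput format, 3T3 Gli1-Luc cells were exposed to compounds for 24hr and multiplexed for viability using CellTiter-Fluor, incubated 1hr at 37C before the fluorescence read.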

Assay [11] is described as follows: qHTS assay to identify small molecule antagonists of the sonic hedgehog signaling (Shh) pathway - cell viability counter screen (AID 1259367). Also: nearly all actives have a fitted effect of over 55% in size. Also: potency is read from the fitted curve at half-maximal effect. In short, it runs like this: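 CellTiter-Fluor signal in conditioned medium-stimulated 3T3 Gli1-Luc cells, 23 hr compound exposure, 37C.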
A short description of assay [12]: qHTS assay to identify small molecule agonists of the sonic hedgehog signaling (Shh) pathway (AID 1259368; calls by dose curve;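 also: NIH/3T3-derived 3T3Gli1-Luc cells carrying a stable Gli1-driven firefly luciferase reporter; series mostly up to about 92 µM; nearly all actives have a fitted effect of over 15% in size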). In short, it runs like this: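 Quantitative high-throughput format using a Gli1-driven firefly luciferase reporter line derived from NIH/3T3 cells. After a 24 hr compound treatment at 37 C and 5% CO2, luminescence reported Gli1 response element activity.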

Assay [13] is described as follows: qHTS assay to identify small molecule antagonists of the sonic hedgehog signaling (Shh) pathway (AID 1259369; calls by dose curve; also: nearly all actives have a fitted effect of over 45% in size; also: potency is read from the fitted curve at half-maximal effect). The essentials: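 Stable Gli1-Luc reporter NIH/3T3 clone; quantitative HTS in stimulated mode with conditioned medium. Luminescence measured after 24hr compound treatment at 37 C.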
Assay [14] in a line: qHTS assay to identify small molecule agonists of the androgen receptor (AR) signaling pathway in the presence of an antagonist - cell viability counter screen (AID 1259379). Also: nearly all actives have a fitted effect of over 25% in size. Also: potency is read from the fitted curve at half-maximal effect. The essentials:
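Nilutamide-containing (3.0uM final) MDA-kb2 cultures, 3,000 cells/well, were treated with compounds across 15 concentrations. After 16 hr at 37C with no CO2, cell viability was determined by CellTiter-Fluor fluorescence in the luciferase assay wells.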

Assay [15] can be described thus: qHTS assay to identify small molecule agonists of the estrogen receptor beta (ER-beta) signaling pathway - cell viability counter screen (AID 1259380). Also: nearly all actives have a fitted effect of over 30% in size. Also: potency is read from the fitted curve at half-maximal effect. In short, it runs like this:
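Steps: plate ER-beta-UAS-bla HEK293T cells, rest 6 hr; add compounds in DMSO; incubate 16 hr at 37C, 5% CO2; add FRET substrate 2 hr; add CellTiter-Glo, wait 30 min at room temperature; read luminescence.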

The target in assay [16] is Androgen receptor (Homo sapiens) (UniProt P10275). The assay is described as follows: qHTS assay to identify small molecule agonists of the androgen receptor (AR) signaling pathway in the presence of an antagonist (AID 1259381; calls by dose curve; also: nearly all actives have a fitted effect of over 15% in size). The essentials:
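Reporter-gene luminescence from MDA-kb2 cells exposed 16hr at 37C (0% CO2) to 15-point compound titrations with 3.0uM final nilutamide as AR antagonist.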

The nature of assay [17]: qHTS RealTime-Glo MT Cell Viability Assay in HepG2 cells - 0 hour (AID 1224889). Also: nearly all actives have a fitted effect of over 50% in size. In short, it runs like this: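 qHTS, HepG2, 600 cells/well, RealTime-Glo (NanoLuc + prosubstrate) added with cells; 5 h preincubation; DMSO compound addition; 37 C; luminescence at 0/8/16/24/32/40 h.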
For assay [18], the target named is Estrogen receptor beta (Homo sapiens) (UniProt Q92731). In words: qHTS assay to identify small molecule agonists of the estrogen receptor beta (ER-beta) signaling pathway (AID 1259377; active = well fitted activation curve with a large enough effect in the signal ratio in the repeat runs, not every such curve was filed as active; the % refers to the signal ratio). In short, it runs like this: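 Reporter cells (HEK293T, ER-beta-UAS-bla) receive compounds or DMSO after a 6 hr pre-incubation. They then incubate 16 hr at 37C/5% CO2, and fluorescence from LiveBLAzer B/G substrate is measured after 2 hours at room temperature.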
Chain of Estrogen receptor beta (Homo sapiens) (Q92731 whole entry, looked up): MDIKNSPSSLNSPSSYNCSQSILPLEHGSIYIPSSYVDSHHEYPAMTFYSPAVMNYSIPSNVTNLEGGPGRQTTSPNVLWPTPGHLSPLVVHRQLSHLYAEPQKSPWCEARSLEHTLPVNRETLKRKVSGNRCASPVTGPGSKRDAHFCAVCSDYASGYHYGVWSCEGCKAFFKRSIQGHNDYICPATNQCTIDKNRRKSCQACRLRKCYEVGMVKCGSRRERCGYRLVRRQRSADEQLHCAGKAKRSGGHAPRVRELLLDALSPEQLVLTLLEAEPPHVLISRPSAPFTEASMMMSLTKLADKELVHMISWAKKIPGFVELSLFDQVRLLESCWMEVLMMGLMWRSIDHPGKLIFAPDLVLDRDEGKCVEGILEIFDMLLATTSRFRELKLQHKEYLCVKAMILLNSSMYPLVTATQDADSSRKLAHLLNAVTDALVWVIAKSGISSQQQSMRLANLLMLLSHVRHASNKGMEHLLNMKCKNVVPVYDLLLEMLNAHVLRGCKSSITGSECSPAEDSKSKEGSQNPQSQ

Assay [19] has the same target. In words: qHTS assay to identify small molecule antagonists of the estrogen receptor beta (ER-beta) signaling pathway (AID 1259378; active = well fitted inhibition curve with a large enough effect in the signal ratio in the repeat runs, not every such curve was filed as active; the % refers to the signal ratio). The essentials: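 Antagonist mode: compounds added to beta-lactamase reporter HEK293T ER-beta-UAS cells stimulated with E2 (1nM final), 16 hr at 37C. LiveBLAzer B/G FRET substrate, 2 hours room temperature, fluorescence read-out.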
Assay [20] in a line: qHTS assay to identify small molecule phospholipidosis (PLD) inducers (AID 1259344; active = well fitted curve in the direction sought with a large enough effect; an effect the other way counts as inactive or inconclusive). In short, it runs like this: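 Accumulated phospholipid, stained red by LipidTOX during 24 h compound treatment of HepG2 cells at 37 C, is quantified from images as pit number and intensity, normalised per cell using Hoechst-stained nuclei.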

Molecules are shown by their SMILES. Unmarked numbers belong to inactive results. Inconclusive results are not listed. The source made the active and inactive calls. Unless noted, calls follow the shape of the dose curve; as a rule, active = well fitted curve in the direction sought with a large enough effect in the repeat runs; inconclusive = weak or mixed curves; inactive = no such curve, though single readings can be large; an effect the other way counts as inactive or inconclusive.
% is scaled to controls: 0 for no effect and ±100 for the full control effect.

Chain of Androgen receptor (Homo sapiens) (P10275 whole entry, looked up): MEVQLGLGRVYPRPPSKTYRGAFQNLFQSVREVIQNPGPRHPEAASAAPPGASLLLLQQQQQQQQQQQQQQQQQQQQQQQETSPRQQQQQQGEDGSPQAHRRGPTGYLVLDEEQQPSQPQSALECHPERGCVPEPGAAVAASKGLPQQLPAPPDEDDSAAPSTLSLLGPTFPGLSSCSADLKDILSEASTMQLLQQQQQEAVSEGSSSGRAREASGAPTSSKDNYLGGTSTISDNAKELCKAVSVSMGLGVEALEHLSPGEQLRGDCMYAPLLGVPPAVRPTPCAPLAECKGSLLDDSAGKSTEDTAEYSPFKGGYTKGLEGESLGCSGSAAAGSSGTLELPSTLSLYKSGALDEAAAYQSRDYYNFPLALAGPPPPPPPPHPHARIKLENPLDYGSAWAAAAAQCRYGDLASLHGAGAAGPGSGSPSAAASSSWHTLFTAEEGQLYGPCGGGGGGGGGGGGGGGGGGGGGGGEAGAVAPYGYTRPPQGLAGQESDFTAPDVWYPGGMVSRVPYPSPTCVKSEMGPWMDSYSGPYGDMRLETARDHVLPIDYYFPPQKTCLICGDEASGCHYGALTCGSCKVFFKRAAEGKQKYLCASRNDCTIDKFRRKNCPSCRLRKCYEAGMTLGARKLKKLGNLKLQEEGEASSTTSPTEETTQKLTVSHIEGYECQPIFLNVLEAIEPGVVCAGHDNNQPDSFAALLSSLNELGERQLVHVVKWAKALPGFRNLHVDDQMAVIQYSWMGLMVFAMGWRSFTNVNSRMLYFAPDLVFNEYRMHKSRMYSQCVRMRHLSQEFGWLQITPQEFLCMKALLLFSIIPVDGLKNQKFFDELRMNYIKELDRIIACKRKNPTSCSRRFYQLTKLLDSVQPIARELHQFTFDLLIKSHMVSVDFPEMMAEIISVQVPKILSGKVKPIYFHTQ
Chain of Estrogen receptor (Homo sapiens) (P03372 whole entry, looked up): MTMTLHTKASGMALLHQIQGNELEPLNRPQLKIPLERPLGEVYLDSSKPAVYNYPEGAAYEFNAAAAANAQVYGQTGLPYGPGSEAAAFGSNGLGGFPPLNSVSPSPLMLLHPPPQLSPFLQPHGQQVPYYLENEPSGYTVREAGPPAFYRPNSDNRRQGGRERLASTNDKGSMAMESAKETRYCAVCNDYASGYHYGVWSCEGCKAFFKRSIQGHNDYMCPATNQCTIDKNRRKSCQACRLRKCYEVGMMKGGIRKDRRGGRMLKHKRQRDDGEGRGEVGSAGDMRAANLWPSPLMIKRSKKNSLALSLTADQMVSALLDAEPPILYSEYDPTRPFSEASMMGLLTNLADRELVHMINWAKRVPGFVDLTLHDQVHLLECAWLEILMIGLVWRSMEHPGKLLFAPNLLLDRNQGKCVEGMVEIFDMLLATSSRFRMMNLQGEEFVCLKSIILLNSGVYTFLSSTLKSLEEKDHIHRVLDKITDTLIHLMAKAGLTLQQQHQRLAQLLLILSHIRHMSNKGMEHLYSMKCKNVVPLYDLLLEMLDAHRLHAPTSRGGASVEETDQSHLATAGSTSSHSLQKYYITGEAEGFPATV

As to `CCOc1nc(F)cc2nc(S(=O)(=O)Nc3c(Cl)cccc3C(=O)OC)nn12`, the Potency result in assay [1], in [2], in [3], in [4], in [5] and in [6] was “inactive” in each case. Moreover, the Potency result in assay [7], in assay [8], in assay [9], in [10], in [11] and in [12] was “inactive” in each case. Moreover, the Potency entry in assay [13], in assay [14], in assay [15] and in [16] was “inactive” each time.
Take `CCNc1nc(NC(C)(C)C)nc(OC)n1`: the Potency result in assay [1], in [2], in assay [17], in [3], in [5] and in assay [8] was “inactive” each time. The Potency result in assay [10], in assay [11], in [12], in [19], in assay [14] and in [15] was “inactive” in each case. For the same compound, the call in [18] was inactive.
As to `C=C(C)C1CCC(C)CC1O` (stereo unspecified), the Potency result in assay [1], in assay [2], in assay [17], in assay [3], in assay [5] and in [8] was “inactive” throughout. For the same compound, the Potency result in assay [9], in [10], in assay [11], in assay [12], in assay [13] and in assay [14] was “inactive” throughout. The Potency entry in [15] is “inactive”.
Turning to `CCCC(=O)c1cc(O)c(O)cc1O`, the Potency result in assay [1], in assay [2], in [17], in [3], in assay [6] and in assay [7] was “inactive” each time. The Potency result in assay [8], in [9], in assay [12] and in assay [16] was “inactive” each time. The PLD induction in [20] is -3.64% [at 3.15 µM]. The results for the Potency in assay [10], in assay [13] and in [14] were 54.5 µM (active), 27.3 µM (active) and 54.5 µM (active), respectively.
Turning to `Cc1cc(Br)ccc1NC(=O)CCl`, the Potency was 24.5 µM (active) in assay [1]; 61.1 µM (active) in assay [4]; 48.6 µM (active) in assay [5]; 9.69 µM (active) in [10]; 19.3 µM (active) in assay [11]; 4.33 µM (active) in [13]. The Potency in [14] was 54.5 µM (active). Also, the Potency result in assay [2], in assay [3], in [7], in assay [8] and in assay [12] was “inactive” each time.
In the case of `CCSCC`, the Potency entry in assay [1], in assay [2], in [17], in assay [3], in assay [5] and in assay [8] was “inactive” in each case. Also, the Potency entry in [9], in assay [12] and in assay [14] was “inactive” in each case. In addition, the Potency was 57.6 µM (active) in assay [11] and 18.2 µM (active) in assay [13]. Moreover, the compound was classed as inactive in assay [18].
For `C[C@H]1O[C@@H](O[C@H]2CC[C@@]3(C)[C@H](CC[C@@H]4[C@@H]3C[C@@H](O)[C@]3(C)[C@@H](C5=CC(=O)OC5)CC[C@]43O)C2)C[C@H](O)[C@@H]1O[C@H]1C[C@H](O)[C@H](O[C@H]2C[C@H](O)[C@H](O[C@@H]3O[C@H](CO)[C@@H](O)[C@H](O)[C@H]3O)[C@@H](C)O2)[C@@H](C)O1`, the Potency result in [1], in assay [2], in assay [17], in assay [3], in assay [5] and in assay [6] was “inactive” each time. Besides, the Potency entry in assay [8], in [9], in [10], in [11], in assay [12] and in assay [13] was “inactive” in each case. For the same compound, the Potency result in assay [16] was “inactive”. In addition, the Potency in [15] was 0.168 µM (active).
Consider `O=C(Nc1ccc([N+](=O)[O-])cc1)Nc1ccc([N+](=O)[O-])cc1` (tested in a mixture with another compound), for which the Potency entry in assay [1], in assay [2], in assay [3], in [4], in assay [5] and in assay [8] was “inactive” each time. The Potency entry in [10], in assay [11], in assay [12], in assay [19] and in assay [14] was “inactive” throughout. For the same compound, in assay [18], the compound was classed as inactive.

These data come from PubChem BioAssay (Tox21).
